The values below come from the OligoGym collection.
Also: reference of the scale not given here.

One experiment addresses CADM4. Briefly: pooled miR-30 sensor sort-seq; sequence = guide strand. The conditions noted are these: shRNA.
Take TCTGTCTGTACTTCCTGTCCTG: the sensor-assay potency score (higher = more potent) is 0.306. Turning to ACATATGATCAGAAACACCAGC, the sensor-assay potency score (higher = more potent) is -1.09. The same measure, in the same setting: the value for AAGCTGGAAACGCTCATCCTTC was -1.15.

The sequence TTGAAGAAGAGGGTCTGCCGGG registered a sensor-assay potency score (higher = more potent) of 0.128. Sequence TTTCAGCTCCTTGCGGTCCCGG displayed a sensor-assay potency score (higher = more potent) of -0.888. Still for that read-out and setting: the value for TGGATGACAACTATGGACCCAT was -0.33; that for TTCTGCCGTACCGAGCACCAGA was -1.21. As to TTTGCTGGTTCCTTGCAGCTGG, the sensor-assay potency score (higher = more potent) was found to be 0.149. As to TTACGGTCCACACGAAACCGTA, the sensor-assay potency score (higher = more potent) was -1.33. The sequence TATGATCAGAAACACCAGCAGC came in with a sensor-assay potency score (higher = more potent) of -1.06.

A further experiment deals with CALB1. Described as above. The conditions noted are these: shRNA.
For TTAGATACAGTGTATCACTAGC, the sensor-assay potency score (higher = more potent) was determined as 0.553. Take TAAGCATAGACTTTCTTCTTTT: the sensor-assay potency score (higher = more potent) was -0.786. As to TGTCACATCAACTTGAACCGAT, the sensor-assay potency score (higher = more potent) was found to be 0.787. TTCTCTGACAGTAAGTTTGTTG: the sensor-assay potency score (higher = more potent) is -0.382.

The sequence TTAGGTCTGTATACTCGGCTAA registered a sensor-assay potency score (higher = more potent) of -0.144.

Consider TAAATCTGTAATGAGACTGTTA, for which the sensor-assay potency score (higher = more potent) was 0.457. TTATTTTTTAGATACAGTGTAT gave a sensor-assay potency score (higher = more potent) of -0.499.

TATTCTTCTCGCACAGATCCTT returned a sensor-assay potency score (higher = more potent) of 0.132.

Take ATTATTAATATCCAGATCCTGT: the sensor-assay potency score (higher = more potent) was -0.387.

Sequence TTTTGTGTCATCAACAGTCTTG displayed a sensor-assay potency score (higher = more potent) of 0.226.

Sequence TAGGTCTGTATACTCGGCTAAT gave a sensor-assay potency score (higher = more potent) of -1.02. For TCTTGTTCAACTATATTTGTGA, the sensor-assay potency score (higher = more potent) came to 0.29.

Take TTGATTGGTAAACTAAATCTGT: the sensor-assay potency score (higher = more potent) was -0.119. Sequence ATTCTTCTCGCACAGATCCTTC gave a sensor-assay potency score (higher = more potent) of -1.06. TTCCCTTGTCACATCAACTTGA: the sensor-assay potency score (higher = more potent) turned out to be 0.335. The same measure, in the same setting: next, AAACAGTATAGAAACAAGCTGA: -0.0132. As to TTTAAGAAGAAAATTCTCCTGC, the sensor-assay potency score (higher = more potent) was 1.04. TATAAAAGAAAATACAGCCTAC had a sensor-assay potency score (higher = more potent) of -0.236. In turn, TTCGGTACAGCTTCCCTCCATC gave a sensor-assay potency score (higher = more potent) of -0.593. TTTGTGTCATCAACAGTCTTGT yielded a sensor-assay potency score (higher = more potent) of 0.294. Sequence TATGTATCCATTGCCGTCCTGA yielded a sensor-assay potency score (higher = more potent) of -0.391.

With TGTAATATTATTAATATCCAGA, the sensor-assay potency score (higher = more potent) was -0.351. Regarding TATTTTTCCATCATCTCTTTGC, the sensor-assay potency score (higher = more potent) is -0.281. On to TAAGCTTAGAAATATTTTGTGG, for which the sensor-assay potency score (higher = more potent) is -0.267.

A further experiment addresses CAMK2N1. The description is as above. The note with it: shRNA.
Sequence TATCATCTTCAATAACAACCCG had a sensor-assay potency score (higher = more potent) of -0.355. TCTTCAATAACAACCCGCTTGC came in with a sensor-assay potency score (higher = more potent) of -0.41. The sequence ATAACAACCCGCTTGCTCCGGC returned a sensor-assay potency score (higher = more potent) of -0.269. Regarding ATCATCTTCAATAACAACCCGC, the sensor-assay potency score (higher = more potent) is -0.379. The same measure, in the same setting: next, TTTCAGCACGTCATCAATCCTA: -0.00921.
